The supplement of paper PMC12067093, “Discovery and optimisation of a covalent ligand for TRIM25 and its application to targeted protein ubiquitination” (Chemical Science, 2025)
Of roughly 21,000 targets only a part is listed; those with the largest changes were picked by preference.

Compound: Cc1cc(ccc1-c1ccccc1)C(=O)N1CCCN(CC1)C(=O)CCl [compound 10]
Assay: probe-labelled cysteine peptide fold change vs DMSO (competition) (log2 fold change); higher = less target engagement (more negative = stronger competition)
Conditions: 10 µM; THP-1; incubation time: 4 h
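Further: competitive profiling in live THP-1 cells: cysteine peptides tagged with an iodoacetamide desthiobiotin (IA-DTB) probe, intensity after compound treatment relative to DMSO-treated cells.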

Sequence of UniProt Q96PV6 (Q96PV6 whole entry, looked up): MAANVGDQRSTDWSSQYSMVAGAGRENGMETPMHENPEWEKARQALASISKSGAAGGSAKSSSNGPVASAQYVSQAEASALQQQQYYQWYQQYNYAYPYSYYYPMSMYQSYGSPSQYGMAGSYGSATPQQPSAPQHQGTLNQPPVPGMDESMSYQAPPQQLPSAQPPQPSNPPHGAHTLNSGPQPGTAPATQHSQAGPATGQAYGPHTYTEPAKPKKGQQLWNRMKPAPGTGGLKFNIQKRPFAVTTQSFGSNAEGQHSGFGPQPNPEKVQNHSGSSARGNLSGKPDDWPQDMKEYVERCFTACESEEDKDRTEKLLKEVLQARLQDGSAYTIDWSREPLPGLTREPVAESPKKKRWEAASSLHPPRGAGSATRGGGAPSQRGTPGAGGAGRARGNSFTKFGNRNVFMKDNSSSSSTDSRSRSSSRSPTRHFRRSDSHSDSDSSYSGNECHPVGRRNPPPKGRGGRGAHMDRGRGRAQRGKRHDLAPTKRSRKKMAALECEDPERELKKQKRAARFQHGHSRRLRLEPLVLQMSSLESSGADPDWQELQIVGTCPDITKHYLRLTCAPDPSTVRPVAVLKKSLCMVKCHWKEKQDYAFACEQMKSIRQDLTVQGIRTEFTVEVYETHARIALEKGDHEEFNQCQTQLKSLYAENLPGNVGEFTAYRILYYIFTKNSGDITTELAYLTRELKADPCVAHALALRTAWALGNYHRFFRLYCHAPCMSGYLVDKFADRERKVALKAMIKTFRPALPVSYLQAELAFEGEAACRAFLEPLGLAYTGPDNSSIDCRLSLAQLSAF
Sequence of UniProt P42285 (P42285 whole entry, looked up): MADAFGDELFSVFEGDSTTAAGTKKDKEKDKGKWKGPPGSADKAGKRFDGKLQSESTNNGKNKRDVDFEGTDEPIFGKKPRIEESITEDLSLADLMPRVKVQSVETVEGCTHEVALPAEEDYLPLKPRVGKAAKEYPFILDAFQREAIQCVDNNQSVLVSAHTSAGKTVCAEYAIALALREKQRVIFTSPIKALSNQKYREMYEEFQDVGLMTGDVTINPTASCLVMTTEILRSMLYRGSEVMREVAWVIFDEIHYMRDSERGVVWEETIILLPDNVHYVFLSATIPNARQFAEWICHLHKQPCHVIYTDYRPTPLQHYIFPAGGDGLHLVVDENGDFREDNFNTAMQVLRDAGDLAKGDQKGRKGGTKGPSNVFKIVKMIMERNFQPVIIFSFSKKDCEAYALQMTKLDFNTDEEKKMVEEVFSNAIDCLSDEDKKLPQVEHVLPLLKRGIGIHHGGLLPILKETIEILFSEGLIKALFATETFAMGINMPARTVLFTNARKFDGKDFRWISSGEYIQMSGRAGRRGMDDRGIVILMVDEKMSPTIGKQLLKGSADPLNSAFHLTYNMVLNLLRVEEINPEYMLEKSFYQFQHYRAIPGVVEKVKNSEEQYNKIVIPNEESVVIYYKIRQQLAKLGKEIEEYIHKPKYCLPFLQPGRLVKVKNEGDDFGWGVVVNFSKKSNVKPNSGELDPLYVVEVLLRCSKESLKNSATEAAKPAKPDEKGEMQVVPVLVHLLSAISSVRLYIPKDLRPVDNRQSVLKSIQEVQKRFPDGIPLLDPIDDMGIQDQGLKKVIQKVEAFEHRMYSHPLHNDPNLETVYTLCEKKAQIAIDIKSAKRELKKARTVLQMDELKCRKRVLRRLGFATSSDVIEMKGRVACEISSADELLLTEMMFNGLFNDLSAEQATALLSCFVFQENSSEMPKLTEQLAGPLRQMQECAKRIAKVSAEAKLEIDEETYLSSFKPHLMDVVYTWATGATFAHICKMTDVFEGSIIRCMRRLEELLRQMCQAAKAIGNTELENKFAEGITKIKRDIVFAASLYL
Sequence of UniProt Q9BTE3 (Q9BTE3 whole entry, looked up): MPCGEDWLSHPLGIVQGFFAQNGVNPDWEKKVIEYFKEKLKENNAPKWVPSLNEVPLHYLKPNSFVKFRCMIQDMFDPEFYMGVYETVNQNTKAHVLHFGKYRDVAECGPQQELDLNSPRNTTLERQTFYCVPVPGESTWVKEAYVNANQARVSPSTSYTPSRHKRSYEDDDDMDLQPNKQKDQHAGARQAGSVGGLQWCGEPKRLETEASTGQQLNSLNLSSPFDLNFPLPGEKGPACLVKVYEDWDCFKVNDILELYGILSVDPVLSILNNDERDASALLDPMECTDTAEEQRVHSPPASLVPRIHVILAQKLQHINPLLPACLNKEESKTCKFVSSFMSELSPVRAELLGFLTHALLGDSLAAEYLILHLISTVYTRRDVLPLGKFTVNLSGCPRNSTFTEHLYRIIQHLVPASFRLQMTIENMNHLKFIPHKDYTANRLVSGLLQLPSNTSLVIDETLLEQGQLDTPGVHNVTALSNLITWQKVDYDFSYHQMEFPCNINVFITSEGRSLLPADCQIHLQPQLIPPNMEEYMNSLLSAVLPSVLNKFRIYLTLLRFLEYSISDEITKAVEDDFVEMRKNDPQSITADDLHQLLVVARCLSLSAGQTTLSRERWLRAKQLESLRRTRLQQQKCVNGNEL
Sequence of UniProt P25205 (P25205 whole entry, looked up): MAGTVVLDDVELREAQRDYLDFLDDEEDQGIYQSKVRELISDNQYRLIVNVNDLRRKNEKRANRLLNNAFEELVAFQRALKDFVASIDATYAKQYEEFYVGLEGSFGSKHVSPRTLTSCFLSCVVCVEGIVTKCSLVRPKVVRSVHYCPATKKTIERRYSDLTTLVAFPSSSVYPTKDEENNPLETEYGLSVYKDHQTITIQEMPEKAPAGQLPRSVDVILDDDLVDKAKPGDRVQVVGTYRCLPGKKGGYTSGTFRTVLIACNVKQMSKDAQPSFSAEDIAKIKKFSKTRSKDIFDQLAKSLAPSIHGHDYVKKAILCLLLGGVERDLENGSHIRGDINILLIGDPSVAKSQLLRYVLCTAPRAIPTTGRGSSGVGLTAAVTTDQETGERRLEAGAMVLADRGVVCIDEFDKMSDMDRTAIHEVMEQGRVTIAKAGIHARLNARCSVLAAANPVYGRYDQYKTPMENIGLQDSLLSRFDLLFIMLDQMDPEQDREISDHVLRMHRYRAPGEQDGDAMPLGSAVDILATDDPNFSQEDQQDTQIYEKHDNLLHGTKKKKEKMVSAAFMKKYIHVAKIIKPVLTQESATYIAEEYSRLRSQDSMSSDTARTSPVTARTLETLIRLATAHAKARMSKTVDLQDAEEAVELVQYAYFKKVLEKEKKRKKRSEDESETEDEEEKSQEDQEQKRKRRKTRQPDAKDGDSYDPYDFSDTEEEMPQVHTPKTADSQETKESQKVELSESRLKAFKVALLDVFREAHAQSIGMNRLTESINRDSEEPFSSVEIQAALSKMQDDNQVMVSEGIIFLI
Sequence of UniProt Q13615 (Q13615 whole entry, looked up): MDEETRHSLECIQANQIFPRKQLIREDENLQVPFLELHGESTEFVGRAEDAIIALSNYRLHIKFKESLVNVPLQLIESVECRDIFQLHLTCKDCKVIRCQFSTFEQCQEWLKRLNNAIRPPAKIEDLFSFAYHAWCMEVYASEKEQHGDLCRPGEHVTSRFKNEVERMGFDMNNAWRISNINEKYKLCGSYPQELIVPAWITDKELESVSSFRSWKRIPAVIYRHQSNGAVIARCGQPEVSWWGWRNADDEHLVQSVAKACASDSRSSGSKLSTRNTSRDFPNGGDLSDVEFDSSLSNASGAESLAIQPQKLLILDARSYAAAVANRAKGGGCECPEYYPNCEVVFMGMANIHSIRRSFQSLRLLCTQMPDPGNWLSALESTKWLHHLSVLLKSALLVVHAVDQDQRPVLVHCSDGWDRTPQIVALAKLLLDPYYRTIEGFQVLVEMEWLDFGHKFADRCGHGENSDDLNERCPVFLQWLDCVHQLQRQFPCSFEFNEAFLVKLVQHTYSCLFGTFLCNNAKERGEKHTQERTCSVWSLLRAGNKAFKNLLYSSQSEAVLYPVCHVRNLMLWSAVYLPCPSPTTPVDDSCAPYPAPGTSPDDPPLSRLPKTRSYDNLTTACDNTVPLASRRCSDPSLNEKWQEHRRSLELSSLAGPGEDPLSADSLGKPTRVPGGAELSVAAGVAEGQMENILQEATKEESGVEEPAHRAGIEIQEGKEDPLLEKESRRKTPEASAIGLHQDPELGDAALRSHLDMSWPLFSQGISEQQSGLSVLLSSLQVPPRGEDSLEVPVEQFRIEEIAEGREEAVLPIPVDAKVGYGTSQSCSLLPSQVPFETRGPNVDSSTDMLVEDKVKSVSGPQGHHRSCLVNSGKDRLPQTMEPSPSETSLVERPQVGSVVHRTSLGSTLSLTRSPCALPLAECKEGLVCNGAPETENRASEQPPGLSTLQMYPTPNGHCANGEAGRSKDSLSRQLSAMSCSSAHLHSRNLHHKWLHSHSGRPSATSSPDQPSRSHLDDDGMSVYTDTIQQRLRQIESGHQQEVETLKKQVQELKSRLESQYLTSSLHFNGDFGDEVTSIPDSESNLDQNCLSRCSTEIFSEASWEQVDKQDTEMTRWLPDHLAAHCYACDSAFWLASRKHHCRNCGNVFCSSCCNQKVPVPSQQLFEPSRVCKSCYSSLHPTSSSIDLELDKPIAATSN
Sequence of UniProt Q96L50 (Q96L50 whole entry, looked up): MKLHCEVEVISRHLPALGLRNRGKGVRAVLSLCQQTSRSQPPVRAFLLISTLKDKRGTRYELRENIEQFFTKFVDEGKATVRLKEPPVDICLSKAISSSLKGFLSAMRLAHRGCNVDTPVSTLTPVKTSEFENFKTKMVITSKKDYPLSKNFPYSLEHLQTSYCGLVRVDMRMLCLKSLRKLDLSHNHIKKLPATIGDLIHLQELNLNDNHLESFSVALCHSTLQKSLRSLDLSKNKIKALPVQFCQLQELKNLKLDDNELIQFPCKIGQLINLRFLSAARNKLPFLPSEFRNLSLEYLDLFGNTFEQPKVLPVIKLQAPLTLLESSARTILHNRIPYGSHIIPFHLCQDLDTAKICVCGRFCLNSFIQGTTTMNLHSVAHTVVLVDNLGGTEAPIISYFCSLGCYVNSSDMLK

Target	probe-labelled cysteine peptide fold change
MTMR3_Q13615_473_CPVFLQWLDCVHQLQR (UniProt Q13615)	-0.0651
LENG8_Q96PV6_584_SLCMVK (UniProt Q96PV6)	-0.193
MAPK9_P45984_222_GCVIFQGTDHIDQWNK (UniProt P45984)	-0.0703
MRPS30_Q9NP92_393_NICWGTQSK (UniProt Q9NP92)	-0.226
MAPK9_P45984_177_TACTNFMMTPYVVTR (UniProt P45984)	-0.494
MTMR10_Q9NXD2_70_LICSNFK (UniProt Q9NXD2)	-0.125
MRPS31_Q92665_356_HFMELVTCGLSK (UniProt Q92665)	0.0457
MCM2_P49736_661_FDILCVVR (UniProt P49736)	0.242
LMAN1_P49257_230_NDYEFCAK (UniProt P49257)	0.239
MCMBP_Q9BTE3_249_VYEDWDCFK (UniProt Q9BTE3)	-0.042
LPIN3_Q9BQK8_443_SLRDPNPEHEPEPTLDTVDTIALSLCGGLADSR (UniProt Q9BQK8)	-0.112
MAP2K2_P36507_384_SEVEEVDFAGWLCK (UniProt P36507)	0.0856
MTREX_P42285_430_KMVEEVFSNAIDCLSDEDK (UniProt P42285)	-0.306
METAP2_P50579_263_IIDCAFTVTFNPK (UniProt P50579)	0.171
MCM2_P49736_584_GVCLIDEFDK (UniProt P49736)	0.0289
MYBL2_P10244_147_SCWTEEEDRIICEAHK (UniProt P10244)	0.166
MSTO1_Q9BUK6_347_LCSSPVSMVHLADMLSFCGK (UniProt Q9BUK6)	0.0999
MED13_Q9UHV7_681_NQCLSAIASDAEQEPK (UniProt Q9UHV7)	0.327
MCM3_P25205_119+123+126_TLTSCFLSCVVCVEGIVTK (UniProt P25205)	-0.0216
MDN1_Q9NU22_3985_KFEAVLSEPCR (UniProt Q9NU22)	-0.313
MTHFD1_P11586_236_GEWIKPGAIVIDCGINYVPDDK (UniProt P11586)	0.183
LRPPRC_P42704_571_YCQEPR (UniProt P42704)	0.261
LRR1_Q96L50_5_LHCEVEVISR (UniProt Q96L50)	-0.12

Same assay, conditions: 50 µM; THP-1; incubation time: 4 h

Target	probe-labelled cysteine peptide fold change
MEFV_O15553_375_KSPGSLSPQPLPQCK (UniProt O15553)	-1.2
MIS18A_Q9NYP9_85_AQLEEEAAAAEERPLVFLCSGCR (UniProt Q9NYP9)	-0.0262
MCM5_P33992_355_AIACLLFGGSRK (UniProt P33992)	-0.759
LSS_P48449_471_CPHVTEHIPR (UniProt P48449)	-0.209
MMS19_Q96T76_331_REVFQTASERVEAEGLAALHSLTACLSR (UniProt Q96T76)	0.0397
LGALS3_P17931_173_VIVCNTK (UniProt P17931)	-0.00184
MACF1_Q9UPN3_5309_DCDVQGLEHDMEEINAR (UniProt Q9UPN3)	0.126
MRI1_Q9BV20_168_VTVLTHCNTGALATAGYGTALGVIR (UniProt Q9BV20)	0.0771
MITD1_Q8WV92_226_FSLGYCDFDLRPCHETTVDIFHK (UniProt Q8WV92)	0.0591
MFSD14A_Q96MC6_465_HCGSHSHPHNTQAPGEAK (UniProt Q96MC6)	-1.11
MYADM_Q96S97_279_SRDVSCSR (UniProt Q96S97)	1.22
MYH9_P35579_789_ITDVIIGFQACCR (UniProt P35579)	-0.0345
LIMS3_P0CW19-2_136_YCEHDFQMLFAPCCHQCGEFIIGR<|>LIMS1_P48059_74_YCEHDFQMLFAPCCHQCGEFIIGR (UniProt P48059+P0CW19)	0.138
MMP14_P50281_574_RLLYCQR (UniProt P50281)	-0.518
MRPL42_Q9Y6G3_45_STYSPLPDDYNCNVELALTSDGR (UniProt Q9Y6G3)	-0.1
MTMR3_Q13615_473_CPVFLQWLDCVHQLQR (UniProt Q13615)	0.044
LENG8_Q96PV6_584_SLCMVK (UniProt Q96PV6)	-1.09
MAPK9_P45984_222_GCVIFQGTDHIDQWNK (UniProt P45984)	0.0724
MRPS30_Q9NP92_393_NICWGTQSK (UniProt Q9NP92)	-0.187

Target	probe-labelled cysteine peptide fold change
MAPK9_P45984_177_TACTNFMMTPYVVTR (UniProt P45984)	-1.64
MTMR10_Q9NXD2_70_LICSNFK (UniProt Q9NXD2)	-0.103
MRPS31_Q92665_356_HFMELVTCGLSK (UniProt Q92665)	-0.112
MCM2_P49736_661_FDILCVVR (UniProt P49736)	0.398
LMAN1_P49257_230_NDYEFCAK (UniProt P49257)	0.703
MCMBP_Q9BTE3_249_VYEDWDCFK (UniProt Q9BTE3)	-0.0294
LPIN3_Q9BQK8_443_SLRDPNPEHEPEPTLDTVDTIALSLCGGLADSR (UniProt Q9BQK8)	0.0613
MAP2K2_P36507_384_SEVEEVDFAGWLCK (UniProt P36507)	0.0969
MTREX_P42285_430_KMVEEVFSNAIDCLSDEDK (UniProt P42285)	-0.485
METAP2_P50579_263_IIDCAFTVTFNPK (UniProt P50579)	0.0277
MCM2_P49736_584_GVCLIDEFDK (UniProt P49736)	0.142
MYBL2_P10244_147_SCWTEEEDRIICEAHK (UniProt P10244)	-0.335
MSTO1_Q9BUK6_347_LCSSPVSMVHLADMLSFCGK (UniProt Q9BUK6)	0.248
MED13_Q9UHV7_681_NQCLSAIASDAEQEPK (UniProt Q9UHV7)	0.0925
MCM3_P25205_119+123+126_TLTSCFLSCVVCVEGIVTK (UniProt P25205)	-1.13
MDN1_Q9NU22_3985_KFEAVLSEPCR (UniProt Q9NU22)	-0.0822
MTHFD1_P11586_236_GEWIKPGAIVIDCGINYVPDDK (UniProt P11586)	0.298
LRPPRC_P42704_571_YCQEPR (UniProt P42704)	0.6
LRR1_Q96L50_5_LHCEVEVISR (UniProt Q96L50)	0.0535
